Experimental findings from PubChem BioAssay AID1053133 (Broad Institute, 2014) are described below.

Where “and” joins values, the source holds several entries; their conditions need not be identical. Equal values may be shown once. The whole screen tested about 89,000 compounds, of which about 10 (0.01%) were called active. Another 10% or so got no clear call; they are omitted. Cut-off read from the data, not from the text of the source: active = activity change below about -37% (passing the limit was not always enough); inconclusive = no clear call, values can overlap the other calls; tested in A549 cells. These entries were drawn from the full list.

This test is described as follows: Vaccinia orthopox stage-specific inhibition, primary screen, cell-based, single point (AID 1053133). Conditions: Vaccinia-infected cells, mCherry/Venus stage reporter fluorescence, stronger effect = lower value, concentration not given here; activity change (Venus): measured here: Venus reporter, other viral stage.
With `CCNC(=O)[C@H]1[C@H](CO)[C@H]2Cn3c(ccc(/C=C/c4ccccc4)c3=O)[C@@H]1N2C(=O)C1CCC1`, the activity change (Venus) was determined as 12.9% and the activity change (mCherry) is 11.2% (inactive).
`O=C(C[C@H]1C=C[C@@H](NC(=O)C2CCOCC2)[C@@H](CO)O1)NCC1CCCCC1`: the activity change (Venus) was found to be 1.03% and the activity change (mCherry) is 8.68% (inactive).
The like results for `O=C(CC1CC1)Nc1ccc2c(c1)[C@@H]1C[C@@H](CC(=O)NC3CCCCC3)O[C@@H](CO)[C@@H]1O2` were, in that order, -4.69% and -3.33% (inactive).
The like results for `O=C(Nc1cc(F)ccc1F)N[C@@H]1C=C[C@@H](CC(=O)N2CCc3ccccc3C2)O[C@@H]1CO` were, in that order, -0.0639% and -17.7% (inactive).
For `C[C@H](CO)N1C[C@H](C)[C@@H](CN(C)C(=O)c2cnccn2)Oc2ncc(Br)cc2C1=O` the same measures were -0.956% and 2.65% (inactive).
With `CCCNC(=O)N(C)C[C@H]1Oc2cc(C3=CCCCC3)ccc2S(=O)(=O)N([C@H](C)CO)C[C@H]1C`, the activity change (Venus) was -0.298% and the activity change (mCherry) is -6.09% (inactive).
In the case of `Cc1ccccc1S(=O)(=O)N[C@H]1CC[C@H](CCn2cc(-c3ccc(F)cc3)nn2)O[C@H]1CO`, the activity change (Venus) is -25.8% and the activity change (mCherry) is -28.8% (inactive).
For `C[C@H]1CCCCO[C@H](CN(C)S(=O)(=O)c2cn(C)cn2)[C@@H](C)CN([C@@H](C)CO)C(=O)c2cc(NC(=O)C3CCCCC3)ccc2O1` the same measures were 4.42% and 9.05% (inactive).
In the case of `O=C(Nc1nccs1)[C@@H]1[C@@H](CO)[C@@H]2Cn3c(ccc(-c4cccnc4)c3=O)[C@@H]2N1CC1CC1`, the activity change (Venus) was determined as 2.33% and the activity change (mCherry) is 16.6% (inactive).
Regarding `COc1cccc(-c2cnc3c(c2)C(=O)N([C@H](C)CO)C[C@H](C)[C@@H](CN(C)Cc2ccc(C(=O)O)cc2)O3)c1`, the activity change (Venus) was 12.8% and the activity change (mCherry) is 13.4% (inactive).
The like results for `COc1ccccc1-c1cnc2c(c1)C(=O)N([C@H](C)CO)C[C@H](C)[C@@H](CN(C)C(=O)CC1CC1)O2` were, in that order, -0.21% and 5.06% (inactive).
For `O=C(C[C@H]1CC[C@H]2[C@@H](COC[C@@H](O)CN2Cc2ccccc2F)O1)NCc1ccccc1F` the same measures were 2.5% and -8.36% (inactive).
For the compound `O=C(C[C@H]1CC[C@H]2[C@@H](COC[C@@H](O)CN2S(=O)(=O)c2ccc(Cl)cc2)O1)NCCN1CCCCC1`, the activity change (Venus) is 2.96% and the activity change (mCherry) is 7.02% (inactive).
For `COCC#Cc1ccc(CC[C@H]2O[C@H]3CC[C@@H](CO)O[C@H]3C[C@H]2NC(=O)Nc2c(C)noc2C)cc1`, the activity change (Venus) was found to be 12.1% and the activity change (mCherry) is 18.6% (inactive).
The like results for `CC(=O)N(C)C[C@@H]1Oc2ncc(C#Cc3ccccn3)cc2C(=O)N([C@@H](C)CO)C[C@@H]1C` were, in that order, 9.68% and 7.16% (inactive).
`O=C(Cc1ccncc1)NCC[C@H]1CC[C@H](NC(=O)Nc2cccc(F)c2)[C@H](CO)O1`: the activity change (Venus) stood at 5.2% and the activity change (mCherry) is 3.69% (inactive).
For the compound `COc1ccc(NC(=O)Nc2ccc3c(c2)C(=O)N([C@@H](C)CO)C[C@@H](C)[C@@H](CN(C)C(=O)Nc2ccc(F)cc2)OCCCC[C@@H](C)O3)cc1`, the activity change (Venus) was -5.96% and the activity change (mCherry) is 0.168% (inactive).
For `Cn1cnc(CCNC(=O)[C@H]2[C@H](CO)[C@H]3Cn4c(cccc4=O)[C@H]3N2C(=O)Nc2ccccc2)c1` the same measures were 5.32% and 12% (inactive).
On to `COc1ccc(S(=O)(=O)Nc2ccc3c(c2)C(=O)N([C@@H](C)CO)C[C@H](C)[C@H](CN(C)Cc2ccc(C(=O)O)cc2)OCCCC[C@@H](C)O3)cc1`, for which the activity change (Venus) is 19.1% and the activity change (mCherry) is 34.5% (inactive).
The like results for `O=C(C1CCCC1)N1[C@H](CO)[C@@H]2c3ccccc3N(S(=O)(=O)c3ccccc3)C[C@@H]21` were, in that order, -0.835% and 3.15% (inactive).
Turning to `CCC(=O)N1CCC2(CC1)CN(Cc1ccc(Cl)cc1)[C@@H](CO)c1[nH]c3cc(OC)ccc3c12`, the activity change (Venus) was 3.95% and the activity change (mCherry) was 2.91% (inactive).
In the case of `O=C(C[C@H]1CC[C@@H](NC(=O)c2ccc(F)cc2)[C@@H](CO)O1)NCc1ccncn1`, the activity change (Venus) turned out to be 6.42% and the activity change (mCherry) was 11.2% (inactive).
The like results for `Cc1ccc(S(=O)(=O)NCC[C@@H]2CC[C@@H](NC(=O)CCN3CCCCC3)[C@@H](CO)O2)cc1` were, in that order, 12.7% and 18.4% (inactive).
For `Cc1ccccc1-c1ccc2c(c1)O[C@@H](CN(C)Cc1ccc(C(=O)O)cc1)[C@@H](C)CN([C@H](C)CO)S2(=O)=O`, the activity change (Venus) is 9.16% and -2.89%; the activity change (mCherry) was 13.4% (inactive) and 11.3% (inactive).
Turning to `COC(=O)[C@@H]1[C@@H](CO)[C@@H]2Cn3c(ccc(C4=CCCC4)c3=O)[C@@H]2N1Cc1cncnc1`, the activity change (Venus) came to 12.2% and the activity change (mCherry) was 12.2% (inactive).
The like results for `C[C@H](O)C#Cc1ccc([C@@H]2[C@@H](CO)N3CCCCN(C(=O)c4ccc(F)cc4)C[C@H]23)cc1` were, in that order, -0.172% and 24.9% (inactive).
Take `COC(=O)C[C@H]1CC[C@H]2[C@H](COc3ccc(NC(=O)C4CC4)cc3C(=O)N2C)O1`: the activity change (Venus) worked out at 8.69% and the activity change (mCherry) is 16.9% (inactive).
The like results for `C[C@@H](NC(=O)C[C@H]1CC[C@H](NS(=O)(=O)c2cccc(F)c2)[C@H](CO)O1)c1ccccc1` were, in that order, 2.54% and 12.2% (inactive).
The like results for `COc1ccc(NC(=O)N(C)C[C@@H]2OCCCC[C@H](C)Oc3ccc(NS(=O)(=O)c4cn(C)cn4)cc3C(=O)N([C@@H](C)CO)C[C@@H]2C)cc1` were, in that order, 6.5% and 16% (inactive).
In the case of `CO[C@@H]1CN(C)C(=O)c2ccc(NS(=O)(=O)c3cccc(F)c3)cc2OC[C@H](C)N(C(=O)Cc2cccnc2)C[C@@H]1C`, the activity change (Venus) is -6.63% and the activity change (mCherry) was -1.85% (inactive).
With `CCCNC(=O)N1[C@H](C#N)[C@@H](c2ccccc2C2=CCCCC2)[C@@H]1CO`, the activity change (Venus) stood at 2.66% and the activity change (mCherry) is -4.44% (inactive).
For `O=C(C[C@H]1CC[C@H](NC(=O)c2ccc(F)cc2)[C@@H](CO)O1)NCCc1ccncc1` the same measures were -8.31% and 6.53% (inactive).
The like results for `CC(=O)N(C)C[C@@H]1Oc2cc(C#Cc3ccccc3F)ccc2S(=O)(=O)N([C@@H](C)CO)C[C@@H]1C` were, in that order, -24.5% and -31.1% (inactive).
For `CCCNC(=O)N[C@H]1C=C[C@@H](CC(=O)NC2CCCCC2)O[C@H]1CO` the same measures were -1.05% and -4.3% (inactive).
On to `CS(=O)(=O)Nc1ccc2c(c1)[C@H]1C[C@@H](CC(=O)N3CCOCC3)O[C@@H](CO)[C@H]1O2`, for which the activity change (Venus) was determined as 11.4% and the activity change (mCherry) was 11% (inactive).
For `CC(C)NC(=O)N1[C@H](CO)[C@H](c2ccccc2)C12CN(C(=O)Cc1ccccc1)C2`, the activity change (Venus) was 4.09% and the activity change (mCherry) is -7.19% (inactive).
On to `COc1ccc2c3c([nH]c2c1)[C@@H](CO)N(C(=O)NC(C)C)CC31CCN(C(=O)c2ccccn2)CC1`, for which the activity change (Venus) was 4.18% and the activity change (mCherry) is 12.8% (inactive).
The like results for `O=C(N[C@H]1CC[C@@H](CCn2cc(Cc3ccccc3)nn2)O[C@H]1CO)c1cnccn1` were, in that order, -8.51% and 6.03% (inactive).
As to `COc1ccc(-c2ccccc2[C@@H]2[C@@H](C#N)N(C(=O)NC3CCCC3)[C@H]2CO)cc1`, the activity change (Venus) is -17.8% and the activity change (mCherry) was -22.2% (inactive).
Regarding `C[C@@H]1CN([C@H](C)CO)C(=O)c2cc(NC(=O)Nc3ccc(F)cc3)ccc2O[C@@H](C)CCCCO[C@@H]1CN(C)S(=O)(=O)c1cn(C)cn1`, the activity change (Venus) is 23.4% and the activity change (mCherry) is 41.6% (inactive).
The like results for `CCN1[C@@H]2Cn3c(ccc(-c4cccc(OC)c4)c3=O)[C@H]1[C@@H](C(=O)N(C)C)[C@@H]2CO` were, in that order, 15.1% and 20% (inactive).
For `CO[C@H]1CN(C)C(=O)c2ccc(NC(=O)C3CCOCC3)cc2OC[C@H](C)NC[C@H]1C`, the activity change (Venus) is 1.25% and the activity change (mCherry) was -0.453% (inactive).
As for `CN1c2ccc(C#Cc3cccnc3)cc2[C@H]2[C@H](CCN2S(=O)(=O)c2ccccc2)[C@@H]1CO`, the activity change (Venus) was -9.21% and the activity change (mCherry) is -5.16% (inactive).
The like results for `C[C@H](O)C#Cc1cnc2c(c1)C(=O)N([C@@H](C)CO)C[C@@H](C)[C@@H](CN(C)C(=O)Cc1ccccn1)O2` were, in that order, 10.7% and 17.6% (inactive).
Turning to `O=C(C[C@H]1CC[C@H](NC(=O)CCN2CCCCC2)[C@@H](CO)O1)Nc1ccccc1`, the activity change (Venus) was found to be 15.9% and the activity change (mCherry) is 7.83% (inactive).
For the compound `O=C(NCC[C@H]1CC[C@@H](NS(=O)(=O)c2cccc(Cl)c2)[C@@H](CO)O1)c1cnccn1`, the activity change (Venus) was -5.45% and the activity change (mCherry) is -13.7% (inactive).
For `C[C@H](CO)N1C[C@H](C)[C@@H](CN(C)Cc2ccc(Oc3ccccc3)cc2)Oc2cc(-c3ccncc3)ccc2S1(=O)=O` the same measures were 1.19% and 4.26% (inactive).
For `CO[C@@H]1CC[C@H]2CCN(C)C(=O)C[C@@H](c3ccccc3)CN(C)C(=O)c3cc(C#N)ccc3OC[C@@H]1O2`, the activity change (Venus) is -9.45% and the activity change (mCherry) was -7.23% (inactive).
For `O=C(C[C@@H]1CC[C@H]2[C@@H](COC[C@H](O)CN2C(=O)Nc2ccccc2)O1)NCc1ccccc1F` the same measures were 9.72% and 7.54% (inactive).
The like results for `COc1cccc(S(=O)(=O)N2C[C@@H]3N[C@H](C2)C3c2ccc(-c3cccc(C(=O)N(C)C)c3)cc2)c1` (some centres undefined) were, in that order, -11.2% and -13.4% (inactive).
The like results for `CCCC(=O)N1CC2(CCN(C(=O)C3CC3)CC2)c2c(n(C)c3cc(OC)ccc23)[C@H]1CO` were, in that order, -6.7% and -2.69% (inactive).
Take `COCC(=O)Nc1ccc2c(c1)OC[C@@H](C)N(Cc1ccccn1)C[C@H](C)[C@@H](OC)CN(C)C2=O`: the activity change (Venus) is 15.4% and the activity change (mCherry) was 16.4% (inactive).
In the case of `C/C=C/c1ccc(C2[C@H]3CNC[C@@H]2N3C(=O)Nc2ccc(F)cc2)cc1` (some centres undefined), the activity change (Venus) is 2.48% and -0.546%; the activity change (mCherry) is 0.263% (inactive) and -2.6% (inactive).
Consider `COc1ccc2c3c([nH]c2c1)[C@H](CO)N(C(=O)CN1CCOCC1)CC31CN(C(C)=O)C1`, for which the activity change (Venus) amounted to 24.1% and the activity change (mCherry) is 42.6% (inactive).
On to `C[C@@H]1CCCCO[C@@H](CN(C)C(=O)Cc2ccccc2)[C@H](C)CN([C@H](C)CO)C(=O)c2cc(NC(=O)Cc3ccccc3)ccc2O1`, for which the activity change (Venus) is -23.2% and the activity change (mCherry) was -29.2% (inactive).
In the case of `CN(C)C(=O)c1ccc(-c2ccc([C@H]3[C@H](CO)N4C(=O)CN(C(=O)C5CCCC5)C[C@@H]34)cc2)cc1`, the activity change (Venus) amounted to 3.62% and the activity change (mCherry) was 4.76% (inactive).
The like results for `CO[C@H]1CC[C@H]2CCN(C)C(=O)C[C@@H](c3ccccc3)CN(C)C(=O)c3cccc(C#N)c3OC[C@@H]1O2` were, in that order, 36.7% and 37.9% (inactive).
